Rows were chosen to be rich in hits. Some 7.8% of all compounds tested hit in one or more screens of this group.
Vaccinia mCherry: inhibitors of vaccinia virus infection (mCherry reporter signal); Vaccinia virus mCherry reporter infection, fluorescence; 310,000 tested, 0.63% active; Potency, µM (doses to about 36.5 µM), for inactives: top-dose activity change, negative = inhibition, most hits filed as inhibitors; calls by dose curve; tested in A549 cells; further: potency means the concentration at half of the fitted maximal effect; nearly all actives have a fitted effect of over 35% in size
HCV inhibitor: inhibitors of hepatitis C virus infection; Huh7.5.1 HCVcc-Cre infection, luciferase reporter, 44 h; Potency, µM (doses to about 41.8 µM), inactives show top-dose activity change, negative = inhibition, usual class: inhibitors; 340,000 tested, 3.4% active; AID 651820; active means well fitted inhibition curve with a large enough effect; inconclusive means small, poorly fitted or top-dose-only effect, or another doubt; inactive means no such curve, though single readings can be large or run the other way; further: potency means the concentration at half of the fitted maximal effect
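Reporter virus HCVcc-Cre (~0.5 moi) infects cells exposed to compound; seeding density 1,000 cells/well with 4 h settling beforehand. Luminescence, 15 sec read, taken 44 h post-infection following a 15 min RT substrate incubation.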
HCMV antiviral: inhibitors of human cytomegalovirus; HFF cells, HCMV-luciferase reporter, 72 h; stronger effect = lower value; activity change, negative = inhibition, % at 57.5 µM; 410,000 tested, 4.5% active; AID 1259415; in the data active means activity change below about -60%; inconclusive means no clear call, values can overlap the other calls; inactive means above about -39%
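Luciferase read-out from HCMV-luciferase-infected HFFs (MOI 1 PFU/cell) 72 h post infection at 37C; compounds added after 16 h cell attachment; activity normalized between buffer-only basal and Salinomycin (10uM) inhibitor controls.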
Marburg entry inh: Marburg virus entry inhibition; Marburg virus pseudotyped entry inhibition, cell reporter; 300,000 tested, 1.8% active; Potency, µM (highest dose often 37.8 µM), for inactives: at the top dose activity change, negative = inhibition, hits mostly inhibitors; calls by dose curve; tested in HEK293 cells; further: potency means the concentration at half of the fitted maximal effect
LASV entry inh: inhibitors of Lassa virus binding or cell entry. Lassa virus pseudotype entry inhibition, cell reporter. Potency, µM (series often up to 37.9 µM), inactives show top-dose activity change, negative = inhibition, actives largely listed as inhibitors. 300,000 tested, 1.2% active; calls by dose curve; tested in HEK293 cells; further: potency means the concentration at half of the fitted maximal effect; nearly all actives have a fitted effect of over 50% in size
Vaccinia Venus: inhibitors of vaccinia virus (Venus reporter); 330,000 tested, 0.46% active; Potency, µM (series often up to 36.5 µM), for the others: at the top dose activity change, negative = inhibition, hits mostly inhibitors; Vaccinia virus Venus reporter expression, fluorescence; calls by dose curve; tested in A549 cells; further: potency means the concentration at half of the fitted maximal effect; nearly all actives have a fitted effect of over 30% in size
Starred values were filed as active, the others as inactive; [ ] = remark or other dose. On the % scale 0 is the no-effect control and ±100 the full control effect.

CCC1CN(CCNC(=O)c2cc3ccccc3oc2=O)Cc2cc(OC)ccc2O1 (stereo not given) was read as Vaccinia mCherry -5.7% and Vaccinia Venus -2.5%.
O=C(Nc1ccc(N2CCN(c3ncccc3C(F)(F)F)CC2)nc1)c1cccs1 was read as Vaccinia mCherry 14.1µM*, HCV inhibitor 11.2µM*, HCMV antiviral -86.3*, Marburg entry inh 12.6µM*, LASV entry inh 11.2µM* and Vaccinia Venus 20µM*.
Screening COc1ccc(CCN2CCC(Nc3nc4ccccc4n3Cc3ccc(F)cc3)CC2)cc1 returned Vaccinia mCherry 11.2µM*, HCV inhibitor 15.8µM*, Marburg entry inh 4.11µM*, LASV entry inh inconclusive and Vaccinia Venus 10µM*.
For CCN(CC)S(=O)(=O)c1ccc(C(=O)NCCc2cc3c(OC)ccc(OC)c3[nH]c2=O)cc1 the results were Vaccinia mCherry -15.6%, HCV inhibitor inconclusive, HCMV antiviral -30.2, Marburg entry inh inconclusive, LASV entry inh inconclusive and Vaccinia Venus -8.2%.
Screening COc1cccc2c1C(=O)c1c(O)c3c(c(O)c1C2=O)CC(O)(C(C)=O)CC3OC1CC(N(C)C)C(O)C(C)O1 (stereo not given) returned Vaccinia mCherry 84.1%, HCV inhibitor 0.562µM*, HCMV antiviral -98.3*, Marburg entry inh inconclusive, LASV entry inh inconclusive and Vaccinia Venus 425.1%.
Cc1ccccc1OCC(=O)Nc1nnc(-c2ccncc2)s1 was read as Vaccinia mCherry -9.5%, HCV inhibitor 11.3%, HCMV antiviral -92.7*, Marburg entry inh 22.0%[46.1 µM], LASV entry inh -1.3%[46.1 µM] and Vaccinia Venus -17.6%.
`COc1ccc([N+](=O)[O-])cc1NC(=S)NC(NC(=O)C(c1ccccc1)c1ccccc1)C(Cl)(Cl)Cl` (stereo not given) gave Vaccinia mCherry inconclusive, HCV inhibitor inconclusive, HCMV antiviral -105.7*, Marburg entry inh inconclusive, LASV entry inh inconclusive and Vaccinia Venus inconclusive.
For CCOc1ccc(-n2cc(-c3ccccc3)c3c(N4CCOCC4)ncnc32)cc1 the results were Vaccinia mCherry -15.8%, HCV inhibitor 11.2µM*, HCMV antiviral 47.1, Marburg entry inh inconclusive, LASV entry inh inconclusive and Vaccinia Venus -9.3%.
`Cc1ccc(C(=O)N2CCC(C(=O)c3c(C)cc(C)cc3C)CC2)cc1` gave HCV inhibitor 11.2µM*.
Cc1sc(N)nc1-c1cccc([N+](=O)[O-])c1 was read as Vaccinia mCherry -3.0% and Vaccinia Venus -13.8%.
For COc1ccc(/C=N/NC(=S)Nc2ccccc2)cc1COc1cccc(C)c1C the results were Vaccinia mCherry inactive[7.34 µM], HCV inhibitor -3.2%, HCMV antiviral -17.4 and Vaccinia Venus -4.4%[7.34 µM].
`CCN(CC)S(=O)(=O)c1nnc(NC(=O)COc2cccc(C)c2)s1` gave Vaccinia mCherry -9.5%, HCMV antiviral 19.1, LASV entry inh -3.0%[46.1 µM] and Vaccinia Venus -8.1%.
Cc1ccccc1Cn1cc(/C=N/n2cnnc2)c2ccccc21 was read as Vaccinia mCherry inconclusive, HCV inhibitor -6.7%, HCMV antiviral 6.7, Marburg entry inh inconclusive, LASV entry inh inconclusive and Vaccinia Venus inconclusive.
Screening Cc1nnc(NC(=O)CSc2ncc(-c3ccccc3)[nH]2)s1 returned HCV inhibitor 2.4% and HCMV antiviral 13.4.
`Cc1cc(N2CCN(c3cccc(C(F)(F)F)c3)CC2)n2nc(-c3ccccc3C)nc2n1` gave Vaccinia mCherry -10.3%, HCMV antiviral 10.8, Marburg entry inh 3.4%[46.1 µM], LASV entry inh -0.3%[46.1 µM] and Vaccinia Venus 20.2%.
Screening CNc1cncc(-c2c(OC)cccc2OC)n1 returned Vaccinia mCherry -10.0%, HCMV antiviral -103.4* and Vaccinia Venus -0.3%.
`CCCC(=O)Nc1ccc(C(=O)N/N=C/c2ccc([N+](=O)[O-])o2)cc1` gave Vaccinia mCherry inconclusive, HCV inhibitor inconclusive, HCMV antiviral -94.8*, Marburg entry inh 11.6µM*, LASV entry inh inconclusive and Vaccinia Venus inconclusive.
`CCN1CCN(S(=O)(=O)c2ccc(Cl)c(C(=O)N(CCc3ccccc3)Cc3ccccc3)c2)CC1` gave HCV inhibitor 12.6µM* and HCMV antiviral -21.4.
Screening CCC(C(=O)Nc1ccccc1Cl)n1nc(C)c2c(C)n(-c3ccccc3)nc2c1=O (stereo not given) returned Vaccinia mCherry inactive, HCV inhibitor inconclusive, HCMV antiviral -80.1*, Marburg entry inh inconclusive, LASV entry inh 1.7%[46.1 µM] and Vaccinia Venus -5.4%.
For O=C(NC[C@@H]1CCCN2CCCC[C@H]12)c1cnn(-c2nccc(-c3cc4ccccc4o3)n2)c1C1CC1 the results were Vaccinia mCherry -22.2% and Vaccinia Venus -11.8%.
`COC(=O)N1C(/C=C/c2ccc3c(c2)OCO3)=Cc2ccccc2C1CC(C)=O` (stereo not given) gave Marburg entry inh -12.3%[14.2 µM].
For COc1ccc(-c2noc(CCC(=O)Nc3cccc(C)c3)n2)cc1 the results were Vaccinia mCherry -16.6%, HCV inhibitor inconclusive, HCMV antiviral 0.3, Marburg entry inh 15.5%, LASV entry inh -28.7% and Vaccinia Venus -10.9%.
Screening CCCN1CCN(CCCNC(=O)c2ccc3nc(N4CCC(C)CC4)sc3c2)CC1 returned Vaccinia mCherry inactive, HCV inhibitor 11.2µM*, HCMV antiviral -25.0 and Vaccinia Venus -2.9%.
COc1ccc2oc(=O)c(C(=O)Nc3cccc(C)c3)cc2c1 was read as Vaccinia mCherry -3.3%, HCV inhibitor inconclusive, HCMV antiviral 0.9, Marburg entry inh inconclusive, LASV entry inh -0.1%[46.1 µM] and Vaccinia Venus -9.3%.
For COc1ccccc1NC(=O)c1ccc(-c2ccccc2[N+](=O)[O-])o1 the results were Vaccinia mCherry -25.0%, HCV inhibitor 11.2µM*, HCMV antiviral -14.7, Marburg entry inh inconclusive and Vaccinia Venus -14.8%.
Screening Cc1nc2ccccc2n1CCc1nc2c3ccccc3nc(SCc3ccc(F)cc3)n2n1 returned Vaccinia mCherry -0.2%, HCMV antiviral -9.2, LASV entry inh 3.7%[46.1 µM] and Vaccinia Venus 1.7%.
Screening CSc1cc(-c2ccccc2)n(Cc2c(Cl)cccc2Cl)c(=O)c1C#N returned HCV inhibitor 6.2%, HCMV antiviral -38.9, Marburg entry inh 0.1%[46.1 µM], LASV entry inh inconclusive and Vaccinia Venus -17.8%.
For CCN(CC)S(=O)(=O)c1ccc(C)c(NC(=S)N2CCN(C/C=C/c3ccccc3)CC2)c1 the results were Vaccinia mCherry inconclusive, HCV inhibitor 8.91µM*, HCMV antiviral inconclusive and Vaccinia Venus inconclusive.
